The target of assay [1] is Estrogen receptor (Homo sapiens) (UniProt P03372). In words: OT_ER_ERaERa_0480: Odyssey Thera (OT) 8-hour HEK293T Protein-Complementation Assay for Estrogen Receptor-alpha/-alpha Homodimer (AID 2283351).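 Further: rise in fluorescence from reassembled reporter fragments on ERα LBD homodimer in nucleus or whole cell.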 The method, boiled down: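 The readout is complementation of fragments fused to the human ER alpha ligand-binding domain (aa 310-547), stably expressed in HEK293T cells. After 8 h of exposure, the increase in nuclear/cytoplasmic fluorescence was measured by laser scanning cytometry and fitted relative to DMSO.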

Assay [2] addresses T1, Estrogen receptor (Homo sapiens) + Estrogen receptor beta (Homo sapiens) (UniProt P03372+Q92731). In words: OT_ER_ERaERb_0480: Odyssey Thera (OT) 8-hour HEK293T Protein-Complementation Assay for Estrogen Receptor-alpha/-beta Heterodimer (AID 2283352). Put shortly: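 HEK293T cells expressing ER-alpha/ER-beta LBD fusions to complementary reporter fragments were dosed with compound for 8 hours. Heterodimer formation was read as increased nuclear (agonist) or nuclear plus cytoplasmic (antagonist) mean fluorescence intensity versus DMSO vehicle.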

For assay [3], the target named is T1, Estrogen receptor (Homo sapiens) + Estrogen receptor beta (Homo sapiens). In words: OT_ER_ERaERb_1440: Odyssey Thera (OT) 24-hour HEK293T Protein-Complementation Assay for Estrogen Receptor-alpha/-beta Homodimer (AID 2283356).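 Further: heteromer of ER alpha and ER beta binding domains; hits raise reporter fluorescence and both agonists and antagonists give an increase.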 The method, boiled down:
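HEK293T cells stably expressing a PCA pair of ERα LBD (aa 310-547) and ERβ LBD (aa 263-489) were dosed for 24 h. Fluorescence intensity increase versus DMSO vehicle was fitted as gain-of-signal.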

For assay [4], the target named is Estrogen receptor beta (Homo sapiens) (UniProt Q92731). Briefly: OT_ER_ERbERb_0480: Odyssey Thera (OT) 8-hour HEK293T Protein-Complementation Assay for Estrogen Receptor-beta/-beta Homodimer (AID 2283357).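 Further: active means signal gain over DMSO baseline.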 Put shortly:
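Readout: increase in mean fluorescence intensity (nucleus for agonists; nucleus plus cytoplasm for antagonists) relative to DMSO, from a reporter-fragment complementation of human ER-beta LBD homodimer in HEK293T cells dosed 8 hours.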

Assay [5] has as its target Bile acid receptor (Homo sapiens) (UniProt Q96RI1). Briefly: NVS_NR_hFXR_Antagonist: NovaScreen (NVS) Nuclear Receptor Binding Assay for human Farnesoid X Receptor Antagonism (FXR) (AID 2283350). Put shortly:
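Cell-free TR-FRET ligand-binding read-out on human FXR (NR1H4) in antagonist mode, measured 1 h after dosing. Primary screen in duplicate at 25 uM, actives retested in concentration series; signal loss scored versus DMSO.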

Assay [6] concerns the target human Peroxisome Proliferator-activated Receptor alpha (PPARa), PPARA (gene 5465) (UniProt Q07869). Briefly: NVS_NR_hPPARa: NovaScreen (NVS) Nuclear Receptor Binding Assay for human Peroxisome Proliferator-activated Receptor alpha (PPARa) (AID 2283359).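 Further: activity means loss of TR-FRET signal versus DMSO baseline.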 The method, boiled down: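 Cell-free binding assay with extracted human protein, read by TR-FRET 1 h after chemical dosing. Loss of signal relative to DMSO baseline indicates binding. Primary screen used duplicate single concentration (25 uM); actives followed up in concentration series.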

Assay [7] concerns the target Retinoic acid receptor alpha (Homo sapiens) (UniProt P10276). Briefly: NVS_NR_hRAR_Antagonist: NovaScreen (NVS) Nuclear Receptor Binding Assay for human Retinoic Acid Alpha Receptor Antagonism (RAR) (AID 2283358). The method, boiled down: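 Cell-free TR-FRET binding assay on extracted receptor protein, run in antagonist mode; signal read 2 hours after chemical dosing. Loss of signal was fitted relative to DMSO baseline. Screened at 25 uM in duplicate, actives followed up in concentration series.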

Assay [8] has as its target Androgen Receptor/SRC-1 Co-activator, AR (gene 367) (UniProt P10275). In words: OT_AR_ARSRC1_0960: Odyssey Thera (OT) 16-hour HEK293T Protein-Complementation Assay for Androgen Receptor/SRC-1 Co-activator (AID 2283353).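 Further: actives raise the signal above DMSO so potency reflects increased AR and SRC-1 complex.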 The method, boiled down: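 HEK293T cells stably expressing AR and SRC-1 fused to Venus YFP fragments, imaged 16 h after dosing. Nuclear/cytoplasmic fluorescence ratio at 488 nm from at least 400 cells per image; gain of signal relative to DMSO.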

Assay [9] shares this target. Briefly: OT_AR_ARSRC1_0480: Odyssey Thera (OT) 8-hour HEK293T Protein-Complementation Assay for Androgen Receptor/SRC-1 Co-activator (AID 2283354).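 Further: hits raise the complementation signal above DMSO so AC50 marks enhancers.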 The method, boiled down:
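HEK293T cells stably expressing AR and SRC-1 fused to split Venus YFP fragments via (Gly4Ser)2 linkers were read 8 h after compound dosing. Complementation was imaged at 488 and 635nm, and nuclear/cytoplasmic fluorescence ratio (488nm) was taken over ≥400 cells; gain-of-signal versus DMSO.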

The target in assay [10] is rat Mineralocorticoid Receptor (MR), Nr3c2 (gene 25672) (UniProt P22199). Briefly: NVS_NR_rMR: NovaScreen (NVS) Nuclear Receptor Binding Assay for rat Mineralocorticoid Receptor (MR) (AID 2283355). The method, boiled down: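 Cell-free radioligand binding to MR in adrenalectomized rat brain supernatant, scintillation counted 24 h after dosing. Loss of signal versus DMSO baseline marks displacement. Primary screen in duplicate at 25 uM; actives retested as concentration series.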

The term AC50 denotes the concentration giving half of the maximal activity seen.

Where “and” joins values, the source holds several entries; their conditions need not be identical. Equal values may be shown once. Inconclusive results are not listed. A structure can be active in one record and inactive in another. Calls of active or inactive are those of the source. How the source made its calls: active means hit-call score of the fitted dose curve at least 0.9, where 1 is the maximum; inconclusive means response in the unintended direction; inactive means score below 0.9.

Estrogen receptor beta (Homo sapiens), sequence (Q92731 whole entry, looked up, the tested form may be a part): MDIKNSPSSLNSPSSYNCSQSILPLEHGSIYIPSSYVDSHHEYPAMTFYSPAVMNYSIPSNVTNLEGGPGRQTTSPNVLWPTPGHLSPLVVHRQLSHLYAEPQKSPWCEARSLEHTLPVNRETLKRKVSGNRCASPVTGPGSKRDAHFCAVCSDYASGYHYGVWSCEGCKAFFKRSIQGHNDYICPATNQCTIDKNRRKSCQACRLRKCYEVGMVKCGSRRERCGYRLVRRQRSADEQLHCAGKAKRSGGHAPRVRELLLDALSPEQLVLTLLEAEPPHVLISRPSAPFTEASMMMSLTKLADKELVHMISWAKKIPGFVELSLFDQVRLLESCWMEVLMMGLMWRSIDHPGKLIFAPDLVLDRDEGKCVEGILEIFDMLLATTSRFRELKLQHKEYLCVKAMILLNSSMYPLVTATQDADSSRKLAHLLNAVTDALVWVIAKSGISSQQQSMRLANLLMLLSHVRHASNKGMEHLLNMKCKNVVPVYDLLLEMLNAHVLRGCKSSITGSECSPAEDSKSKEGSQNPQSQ
human Peroxisome Proliferator-activated Receptor alpha (PPARa), PPARA (gene 5465), sequence (Q07869 whole entry, looked up): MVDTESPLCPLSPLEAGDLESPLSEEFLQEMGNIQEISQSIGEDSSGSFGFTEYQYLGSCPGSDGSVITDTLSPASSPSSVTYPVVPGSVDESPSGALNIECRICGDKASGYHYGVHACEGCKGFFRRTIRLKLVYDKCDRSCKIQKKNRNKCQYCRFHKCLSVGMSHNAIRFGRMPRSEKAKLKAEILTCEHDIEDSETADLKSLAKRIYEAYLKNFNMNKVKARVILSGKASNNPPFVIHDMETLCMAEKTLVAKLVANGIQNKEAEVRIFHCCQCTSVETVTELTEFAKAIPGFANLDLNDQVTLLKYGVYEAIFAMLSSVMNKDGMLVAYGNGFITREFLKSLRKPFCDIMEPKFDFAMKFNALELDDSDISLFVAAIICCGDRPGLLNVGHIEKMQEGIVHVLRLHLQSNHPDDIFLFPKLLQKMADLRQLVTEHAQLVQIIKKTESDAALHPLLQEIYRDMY
Retinoic acid receptor alpha (Homo sapiens), sequence (P10276 whole entry, looked up): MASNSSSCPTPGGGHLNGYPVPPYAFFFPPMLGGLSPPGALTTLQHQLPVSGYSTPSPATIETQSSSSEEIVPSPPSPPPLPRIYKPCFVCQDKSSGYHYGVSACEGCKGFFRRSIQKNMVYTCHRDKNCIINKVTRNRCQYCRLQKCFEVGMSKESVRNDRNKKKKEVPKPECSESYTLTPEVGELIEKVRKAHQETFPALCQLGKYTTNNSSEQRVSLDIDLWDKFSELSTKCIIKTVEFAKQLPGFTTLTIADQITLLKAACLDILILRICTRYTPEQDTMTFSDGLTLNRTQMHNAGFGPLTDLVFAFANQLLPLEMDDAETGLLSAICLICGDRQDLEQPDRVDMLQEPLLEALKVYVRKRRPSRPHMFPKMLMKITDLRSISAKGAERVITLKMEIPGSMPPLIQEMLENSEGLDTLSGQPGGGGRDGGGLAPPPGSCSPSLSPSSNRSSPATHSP
rat Mineralocorticoid Receptor (MR), Nr3c2 (gene 25672), sequence (P22199 whole entry, looked up): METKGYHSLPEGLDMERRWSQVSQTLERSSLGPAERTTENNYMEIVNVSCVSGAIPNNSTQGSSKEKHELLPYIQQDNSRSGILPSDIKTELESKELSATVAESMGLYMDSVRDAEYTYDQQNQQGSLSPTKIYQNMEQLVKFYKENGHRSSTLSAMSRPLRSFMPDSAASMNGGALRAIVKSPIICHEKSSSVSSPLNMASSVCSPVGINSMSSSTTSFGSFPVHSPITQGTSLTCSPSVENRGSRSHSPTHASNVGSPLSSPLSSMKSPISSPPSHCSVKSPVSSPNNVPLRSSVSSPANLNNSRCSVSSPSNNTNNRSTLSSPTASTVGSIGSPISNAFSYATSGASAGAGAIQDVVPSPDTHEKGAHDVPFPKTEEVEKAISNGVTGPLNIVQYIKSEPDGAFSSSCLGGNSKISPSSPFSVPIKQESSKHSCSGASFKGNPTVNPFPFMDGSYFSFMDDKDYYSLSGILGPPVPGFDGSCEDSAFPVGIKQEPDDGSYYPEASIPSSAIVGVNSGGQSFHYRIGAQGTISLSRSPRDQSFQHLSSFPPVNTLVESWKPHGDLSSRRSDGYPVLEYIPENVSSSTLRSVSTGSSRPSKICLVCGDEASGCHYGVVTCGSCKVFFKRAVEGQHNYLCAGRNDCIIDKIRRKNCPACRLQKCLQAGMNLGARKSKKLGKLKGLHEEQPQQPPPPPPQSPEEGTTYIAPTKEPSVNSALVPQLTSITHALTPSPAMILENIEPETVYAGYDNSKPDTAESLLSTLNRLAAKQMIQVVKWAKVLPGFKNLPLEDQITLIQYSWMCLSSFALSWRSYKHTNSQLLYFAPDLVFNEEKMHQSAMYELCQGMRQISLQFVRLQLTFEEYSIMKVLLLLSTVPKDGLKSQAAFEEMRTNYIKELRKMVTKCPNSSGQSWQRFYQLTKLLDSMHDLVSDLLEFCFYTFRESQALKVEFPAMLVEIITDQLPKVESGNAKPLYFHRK
Estrogen receptor (Homo sapiens), sequence (P03372 whole entry, looked up, the tested form may be a part): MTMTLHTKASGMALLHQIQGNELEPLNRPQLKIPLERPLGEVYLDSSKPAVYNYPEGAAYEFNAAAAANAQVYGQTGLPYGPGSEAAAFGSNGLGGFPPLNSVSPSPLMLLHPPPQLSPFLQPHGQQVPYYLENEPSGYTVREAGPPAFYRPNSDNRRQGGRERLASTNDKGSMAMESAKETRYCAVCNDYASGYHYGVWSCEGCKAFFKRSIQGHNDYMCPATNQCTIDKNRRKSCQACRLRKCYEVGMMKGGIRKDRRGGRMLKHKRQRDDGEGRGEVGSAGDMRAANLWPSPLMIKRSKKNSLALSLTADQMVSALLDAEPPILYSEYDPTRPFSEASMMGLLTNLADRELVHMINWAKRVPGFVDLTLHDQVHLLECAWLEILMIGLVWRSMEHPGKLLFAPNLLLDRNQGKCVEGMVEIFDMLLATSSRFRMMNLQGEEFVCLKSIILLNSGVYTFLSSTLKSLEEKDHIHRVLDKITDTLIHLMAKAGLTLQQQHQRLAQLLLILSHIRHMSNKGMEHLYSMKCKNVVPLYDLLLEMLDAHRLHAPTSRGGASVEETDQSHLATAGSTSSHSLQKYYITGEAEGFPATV
T1 sequence (P03372 whole entry, looked up, the tested form may be a part): as above
T1 sequence (Q92731 whole entry, looked up, the tested form may be a part): as the sequence (Q92731 whole entry, looked up, the tested form may be a part) above
Androgen Receptor/SRC-1 Co-activator, AR (gene 367), sequence (P10275 whole entry, looked up, the tested form may be a part): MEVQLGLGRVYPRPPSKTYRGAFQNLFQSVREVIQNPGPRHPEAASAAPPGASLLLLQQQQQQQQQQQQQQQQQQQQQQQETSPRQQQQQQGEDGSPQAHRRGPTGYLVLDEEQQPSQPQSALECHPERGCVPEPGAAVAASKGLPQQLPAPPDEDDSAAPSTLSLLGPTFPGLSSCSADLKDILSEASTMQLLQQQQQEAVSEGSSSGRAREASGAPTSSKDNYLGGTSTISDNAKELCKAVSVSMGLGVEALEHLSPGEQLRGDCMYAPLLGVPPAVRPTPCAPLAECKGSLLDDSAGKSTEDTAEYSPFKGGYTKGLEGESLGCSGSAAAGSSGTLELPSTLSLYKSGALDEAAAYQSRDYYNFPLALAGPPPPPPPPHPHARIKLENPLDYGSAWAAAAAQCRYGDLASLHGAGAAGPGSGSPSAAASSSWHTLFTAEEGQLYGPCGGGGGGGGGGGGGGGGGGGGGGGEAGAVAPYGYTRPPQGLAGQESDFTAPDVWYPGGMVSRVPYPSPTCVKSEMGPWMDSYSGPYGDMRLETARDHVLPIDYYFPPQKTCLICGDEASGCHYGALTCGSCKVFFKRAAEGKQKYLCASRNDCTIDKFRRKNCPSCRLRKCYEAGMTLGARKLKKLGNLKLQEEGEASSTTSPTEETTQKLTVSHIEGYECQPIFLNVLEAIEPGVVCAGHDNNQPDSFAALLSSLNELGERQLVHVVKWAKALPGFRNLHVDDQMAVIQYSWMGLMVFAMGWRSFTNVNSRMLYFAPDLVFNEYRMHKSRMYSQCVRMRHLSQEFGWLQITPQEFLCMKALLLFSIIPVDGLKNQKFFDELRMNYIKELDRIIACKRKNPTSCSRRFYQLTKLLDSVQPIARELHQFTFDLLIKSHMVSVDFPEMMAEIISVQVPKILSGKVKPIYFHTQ
Bile acid receptor (Homo sapiens), sequence (Q96RI1 whole entry, looked up): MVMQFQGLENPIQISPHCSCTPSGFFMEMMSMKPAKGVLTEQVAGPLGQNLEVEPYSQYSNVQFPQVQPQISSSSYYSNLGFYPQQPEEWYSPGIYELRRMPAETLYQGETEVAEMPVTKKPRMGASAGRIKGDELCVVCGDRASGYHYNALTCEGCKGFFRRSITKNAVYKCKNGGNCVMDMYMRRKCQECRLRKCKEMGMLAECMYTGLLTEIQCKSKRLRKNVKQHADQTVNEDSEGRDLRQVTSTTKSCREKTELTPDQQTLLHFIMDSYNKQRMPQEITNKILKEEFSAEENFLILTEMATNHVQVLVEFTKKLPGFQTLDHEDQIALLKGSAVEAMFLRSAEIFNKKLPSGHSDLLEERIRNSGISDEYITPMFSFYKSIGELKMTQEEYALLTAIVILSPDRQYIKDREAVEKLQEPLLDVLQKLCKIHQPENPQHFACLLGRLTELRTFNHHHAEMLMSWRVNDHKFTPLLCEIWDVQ

In the case of `CCCCC(CC)CN1C(=O)C2C3C=CC(C3)C2C1=O` (configuration not stated), the call in assay [1], in [2], in assay [3] and in assay [4] was inactive.
With `CCCCOC(=O)[C@@H](C)Oc1ccc(Oc2ccc(C(F)(F)F)cn2)cc1`, the molecule was classed as inactive in assay [1], in assay [2], in assay [3] and in assay [4].
Turning to `C[C@]12C[C@H](O)[C@H]3[C@@H](CCC4=CC(=O)CC[C@@]43C)[C@@H]1CC[C@@H]2C(=O)CO`, the molecule was called inactive in [1], in assay [2], in [3] and in assay [4].
In the case of `CCN(CC)C(=O)c1cccc(C)c1`, the molecule was classed as inactive in [5], in assay [1], in [3] and in assay [4].
On to `CC(=O)[C@H]1CC[C@H]2[C@@H]3CCC4=CC(=O)CC[C@]4(C)[C@H]3CC[C@]12C`, for which the call in assay [1], in assay [2], in assay [3] and in [4] was inactive.
Turning to `c1ccc(Nc2ccccc2)cc1`, the AC50 in [4] was 50.8 µM (active).
`CC(C)CCCCCCc1ccc(O)cc1`: the AC50 in assay [2] was 1.36 µM (active) and 1.78 µM (active) and 1.89 µM (active); in assay [3], 2.25 µM (active) and 2.44 µM (active); in assay [4], 836 nM (active) and 1.48 µM (active) and 1.04 µM (active). The result in assay [6] was inactive.
With `CCCCCOC(=O)COc1cc(N2C(=O)C3=C(CCCC3)C2=O)c(F)cc1Cl`, the outcome in [1], in assay [3] and in [7] was inactive.
Consider `CCC(C)OC(=O)N1CCCCC1CCO` (configuration not stated), for which, in assay [4], the call was inactive.
In the case of `C[C@]12CC[C@@H]3c4ccc(O)cc4C[C@@H](CCCCCCCCCS(=O)CCCC(F)(F)C(F)(F)F)[C@H]3[C@@H]1CC[C@@H]2O` (some centres not stated), the molecule was classed as inactive in assay [8] and in [9].
`CN(C)C(=O)Nc1ccc(Cl)c(Cl)c1`: the call in [1], in assay [8], in assay [9] and in assay [6] was inactive.
For the molecule `COC(=O)c1ccc(I)cc1S(=O)(=O)NC(=O)Nc1nc(C)nc(OC)n1`, the result in [10] and in assay [4] was inactive.
For `COC(=O)CSc1cc(N=c2sc(=O)n3n2CCCC3)c(F)cc1Cl`, the call in assay [8] and in assay [9] was inactive.
Regarding `CCCCCCC(C)OC(=O)COc1nc(F)c(Cl)c(N)c1Cl` (configuration not stated), in assay [4], the molecule was classed as inactive.
For the molecule `N[C@@H](Cc1cc(I)c(Oc2ccc(O)c(I)c2)c(I)c1)C(=O)O`, the molecule was classed as inactive in [1]. In assay [6], the half-maximal activity concentration (AC50) is 27.3 µM (active) and 20 µM (active); the molecule was called inactive.
On to `S=C([S-])NCCNC(=S)[S-].[Mn+2]`, for which, in assay [4], the outcome was inactive.
As for `CC(C)(C)[C@@H](O)[C@@H](Cc1ccc(Cl)cc1)n1cncn1`, the outcome in [10] and in [4] was inactive.
For `CCCCC(CC)COC(=O)c1ccccc1C(=O)O` (configuration not stated), the molecule was classed as inactive in [4].
As to `c1ccc2[nH]c(-c3cscn3)nc2c1`, the call in assay [1], in [8], in assay [9], in assay [3] and in assay [4] was inactive.
With `C=CCOC(Cn1ccnc1)c1ccc(Cl)cc1Cl` (configuration not stated), the result in assay [4] and in [6] was inactive.
Consider `S=C(S)NCCNC(=S)S.[Mn+2].[S-]C([S-])=NCCN=C([S-])[S-].[Zn+2]`, for which, in [10], the molecule was classed as inactive. In addition, in assay [6], the AC50 was 12.5 µM (active) and the molecule was classed as inactive.
For the molecule `CCCN(CCC)c1c([N+](=O)[O-])cc(C(F)(F)F)c(N)c1[N+](=O)[O-]`, the molecule was called inactive in [1], in assay [3], in [4] and in assay [7]. Also, the AC50 in assay [2] was 428 nM (active).
Turning to `CCOC(=O)C(C)Oc1ccc(Oc2nc3ccc(Cl)cc3o2)cc1` (configuration not stated), the outcome in [8], in assay [9] and in assay [4] was inactive.
In the case of `CC(C)(c1ccc(O)cc1)c1ccc(O)cc1`, the molecule was classed as inactive in [1], in assay [8], in [9] and in assay [10]. Further, the AC50 in assay [8] is 63.3 µM (active) and 51 µM (active) and 64.6 µM (active); in [10], 12.1 µM (active); in assay [6], 0.105 µM (active).
Regarding `C#CCOC(=O)[C@@H](C)Oc1ccc(Oc2ncc(Cl)cc2F)cc1`, the result in assay [2], in assay [3] and in [4] was inactive.
As to `COC(=O)c1ccc(CNS(C)(=O)=O)cc1S(=O)(=O)NC(=O)Nc1nc(OC)cc(OC)n1`, the molecule was called inactive in [7].
Consider `CC1(C)C(C=C(Cl)Cl)C1C(=O)OCc1cccc(Oc2ccccc2)c1` (configuration not stated), for which the molecule was called inactive in assay [1], in assay [8] and in [9].
Regarding `CSC(=O)c1cccc2nnsc12`, the result in assay [1] was inactive. In addition, the concentration at half-maximal activity (AC50) in assay [8] is 32.5 µM (active); in [9] it was 22.4 µM (active).
As to `C#C[C@]1(O)CC[C@H]2[C@@H]3CCC4=CC(=O)CC[C@@H]4[C@H]3CC[C@@]21CC`, in assay [1], the molecule was classed as inactive. Also, the AC50 in assay [10] was 0.0945 µM (active).
Turning to `CCCCOCCOCCOCc1cc2c(cc1CCC)OCO2`, the result in assay [8], in assay [9] and in assay [4] was inactive.
Regarding `O=C(O)C1(C(=O)Nc2ccc(Cl)cc2Cl)CC1`, the result in assay [2], in assay [8], in assay [3], in [4] and in [7] was inactive.

The record behind these values is PubChem BioAssay (EPA / NIEHS).
